Test results reported in PubChem BioAssay AID504725 (Broad Institute, 2011).
Potency and affinity values are given separately. The source made the active and inactive calls. How the calls were made is not given here.

biological target: KSHV LANA C-terminal domain (residues 932-1162) binding to LBS DNA (UniProt O40947); test: KSHV LANA DNA-binding disruption – biochemical, fluorescence polarization, cherry-picked samples, dose response (AID 504725); details: MBP-C-LANA / FAM-LBS DNA fluorescence polarization, percent change from plate compound-well median; series mostly up to 35 µM

outcome, inactive:
NC(=O)C1(N2CCCCC2)CCN(Cc2ccc(Br)cc2)CC1
CC(/C=C1\SC(=S)N(CCCC(=O)Nc2ccc(C(=O)O)cc2)C1=O)=C\c1ccccc1
COc1ccc(CNC(=O)C2CCC(CNC(=O)[C@@H]3Cc4ccccc4CN3)CC2)cc1 (stereo partly drawn)
O=c1[nH]nc(CSCc2ccccc2Cl)[nH]1
O=C(O)c1cccc(NC2=Nc3cccc4cccc2c34)c1
O=C(O)/C=C/c1ccccc1Oc1ccccc1
CC(C)[C@H](NC(=O)c1ccccc1F)C(=O)NC1CCCCCCC1
N#C/C(=C\c1ccc(-c2ccccc2[N+](=O)[O-])o1)C(N)=O
C=CCNC(=O)c1cn(CC)c2cc(N3CCN(C(=O)c4ccco4)CC3)c(F)cc2c1=O
NNc1nc(-c2ccccc2)cs1
O=C1c2ccccc2C(=O)N1Cc1ccc2c(c1)OCO2
O=C(Cn1ncc(N2CCCC2)c(Cl)c1=O)c1ccc(Cl)cc1
O=C(O)/C=C/C(=O)Nc1ccc(Cc2ccc(NC(=O)/C=C/C(=O)O)cc2)cc1
CCN(CC(=O)Nc1c(F)cccc1F)C(=O)CCCc1cccs1
Nc1cc(N)nc(SCC(=O)N2CCCCC2)n1
COc1cccc(C2CC(=O)Nc3cc4c(cc32)CCC4)c1 (stereo not drawn)
COc1ccc(NS(=O)(=O)c2cccc3ccccc23)cc1
Nc1nc(SCC(=O)N2CCCCC2)[nH]c(=O)c1NC(=O)c1cccs1
CCCc1cc(=O)oc2cc(C)cc(OCC(=O)O)c12
COc1cccc(-c2cc(C(=O)N3CCN(S(=O)(=O)c4ccccc4)CC3)[nH]n2)c1
CCOC(=O)N1CCN(C(=S)NC(=O)c2cccc(OC)c2)CC1
COc1ccc(/C=C/c2cc(C(F)(F)F)[nH]c(=O)n2)cc1OC
Brc1ccc(-c2noc(COc3ccc4c(c3)CCC4)n2)o1
CC(Sc1nc2ccccc2s1)C(=O)Nc1nnc(C(C)C)s1 (stereo not drawn)
CN(C)c1ccc(/C=C/C(=O)c2ccc(O)cc2)cc1[N+](=O)[O-]
CN(c1ccc(OCC(=O)OCC(=O)c2c(N)n(C)c(=O)n(C)c2=O)cc1)S(=O)(=O)c1ccc2ccccc2c1
NC(=S)N/N=C/c1cn(CCC(=O)O)nc1-c1cccc(Br)c1
CC(C)c1ccc(CNc2ccc([N+](=O)[O-])cn2)cc1
CCn1c(=O)c(C(=O)NCCN2CCCCC2)c(O)c2ccccc21
S=c1c2c(nc3nc[nH]n13)CCC2
CCCCn1c(NS(=O)(=O)c2ccc(C)cc2)c(S(=O)(=O)c2ccccc2)c2nc3ccccc3nc21
CC(C)(C)OC(=O)C[C@@H]1C/C=C\C[C@H](CC(=O)N(CCO)Cc2ccccc2)C(=O)N[C@@H](c2ccccc2)COC1=O
O=C(N/N=C\c1ccc([N+](=O)[O-])o1)c1cncc(Br)c1
O=C(CN(Cc1ccccc1F)C(=O)c1csnn1)NCc1ccc2c(c1)OCO2
CCOc1ccc(Nc2ccc(N)c(S(=O)(=O)O)c2)cc1
CC1CC(C)(C)NC(=S)N1CC(=O)N(C)Cc1ccccc1 (stereo not drawn)
Cc1ccc2c(c1)nnn2C1CCN(C(=O)c2cccs2)CC1
Cc1cc(Cl)ccc1N1C(=O)CC(NNC(=O)c2cccnc2)C1=O (stereo not drawn)
